Source: ChEMBL document CHEMBL1961873, “Compounds: GSK PKIS; Assays: Nanosyn kinase panel” (2012)

How the values were obtained:
[1] = biological target: Rho-associated protein kinase 1 (Homo sapiens) (UniProt Q13464); conditions: at 1 µM;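 also: reported values are mean percent inhibition of ROCK1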
[2] = biological target: Rho-associated protein kinase 2 (Homo sapiens) (UniProt O75116); conditions: at 0.1 µM
[3] = biological target: Rho-associated protein kinase 2 (Homo sapiens) (UniProt O75116); conditions: at 1 µM
[4] = biological target: Ribosomal protein S6 kinase alpha-1 (Homo sapiens) (UniProt Q15418); conditions: at 0.1 µM
[5] = biological target: Ribosomal protein S6 kinase alpha-1 (Homo sapiens) (UniProt Q15418); conditions: at 1 µM
[6] = biological target: Ribosomal protein S6 kinase alpha-3 (Homo sapiens) (UniProt P51812); conditions: at 0.1 µM
Ribosomal protein S6 kinase alpha-3 (Homo sapiens), sequence (P51812 whole entry): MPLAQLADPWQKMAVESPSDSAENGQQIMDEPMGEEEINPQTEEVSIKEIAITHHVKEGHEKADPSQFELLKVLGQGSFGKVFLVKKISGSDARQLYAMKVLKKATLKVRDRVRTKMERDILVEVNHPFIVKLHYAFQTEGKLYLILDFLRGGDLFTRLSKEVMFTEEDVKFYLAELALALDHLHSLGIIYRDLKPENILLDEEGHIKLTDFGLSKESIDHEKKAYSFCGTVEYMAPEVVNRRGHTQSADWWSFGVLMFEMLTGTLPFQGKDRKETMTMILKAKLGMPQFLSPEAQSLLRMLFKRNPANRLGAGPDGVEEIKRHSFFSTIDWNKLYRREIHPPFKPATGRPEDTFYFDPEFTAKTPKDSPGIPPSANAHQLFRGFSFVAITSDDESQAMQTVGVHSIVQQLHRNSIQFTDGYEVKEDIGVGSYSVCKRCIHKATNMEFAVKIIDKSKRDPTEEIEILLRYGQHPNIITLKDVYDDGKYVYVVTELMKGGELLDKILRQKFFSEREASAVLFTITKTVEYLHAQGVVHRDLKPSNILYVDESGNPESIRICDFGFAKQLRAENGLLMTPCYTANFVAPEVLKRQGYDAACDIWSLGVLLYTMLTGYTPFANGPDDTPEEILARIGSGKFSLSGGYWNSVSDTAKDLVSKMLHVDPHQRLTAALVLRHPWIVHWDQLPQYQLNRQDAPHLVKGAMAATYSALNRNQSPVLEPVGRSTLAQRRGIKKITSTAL

[7] = biological target: Ribosomal protein S6 kinase alpha-3 (Homo sapiens) (UniProt P51812); conditions: at 1 µM
[8] = biological target: Ribosomal protein S6 kinase alpha-2 (Homo sapiens) (UniProt Q15349); conditions: at 0.1 µM
Ribosomal protein S6 kinase alpha-2 (Homo sapiens), sequence (Q15349 whole entry): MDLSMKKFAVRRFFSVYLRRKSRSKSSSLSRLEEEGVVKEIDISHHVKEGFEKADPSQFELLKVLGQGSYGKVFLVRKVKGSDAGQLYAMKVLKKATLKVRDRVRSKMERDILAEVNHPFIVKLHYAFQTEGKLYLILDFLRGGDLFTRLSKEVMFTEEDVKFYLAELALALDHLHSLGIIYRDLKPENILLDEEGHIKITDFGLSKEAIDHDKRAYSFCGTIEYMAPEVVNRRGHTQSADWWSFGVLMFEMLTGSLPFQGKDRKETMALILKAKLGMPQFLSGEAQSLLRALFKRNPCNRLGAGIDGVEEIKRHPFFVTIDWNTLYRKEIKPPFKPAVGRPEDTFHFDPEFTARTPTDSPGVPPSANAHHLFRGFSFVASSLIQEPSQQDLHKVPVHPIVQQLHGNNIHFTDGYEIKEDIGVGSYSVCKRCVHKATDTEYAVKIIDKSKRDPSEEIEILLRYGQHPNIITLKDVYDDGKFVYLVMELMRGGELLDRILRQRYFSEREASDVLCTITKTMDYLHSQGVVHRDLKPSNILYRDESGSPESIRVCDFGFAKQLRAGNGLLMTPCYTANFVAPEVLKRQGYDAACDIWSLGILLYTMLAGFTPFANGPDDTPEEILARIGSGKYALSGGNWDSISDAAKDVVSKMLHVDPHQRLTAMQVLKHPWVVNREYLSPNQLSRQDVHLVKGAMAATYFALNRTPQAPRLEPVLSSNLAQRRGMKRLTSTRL

[9] = biological target: Ribosomal protein S6 kinase alpha-2 (Homo sapiens) (UniProt Q15349); conditions: at 1 µM
[10] = biological target: Ribosomal protein S6 kinase alpha-6 (Homo sapiens) (UniProt Q9UK32); conditions: at 0.1 µM
Ribosomal protein S6 kinase alpha-6 (Homo sapiens), sequence (Q9UK32 whole entry): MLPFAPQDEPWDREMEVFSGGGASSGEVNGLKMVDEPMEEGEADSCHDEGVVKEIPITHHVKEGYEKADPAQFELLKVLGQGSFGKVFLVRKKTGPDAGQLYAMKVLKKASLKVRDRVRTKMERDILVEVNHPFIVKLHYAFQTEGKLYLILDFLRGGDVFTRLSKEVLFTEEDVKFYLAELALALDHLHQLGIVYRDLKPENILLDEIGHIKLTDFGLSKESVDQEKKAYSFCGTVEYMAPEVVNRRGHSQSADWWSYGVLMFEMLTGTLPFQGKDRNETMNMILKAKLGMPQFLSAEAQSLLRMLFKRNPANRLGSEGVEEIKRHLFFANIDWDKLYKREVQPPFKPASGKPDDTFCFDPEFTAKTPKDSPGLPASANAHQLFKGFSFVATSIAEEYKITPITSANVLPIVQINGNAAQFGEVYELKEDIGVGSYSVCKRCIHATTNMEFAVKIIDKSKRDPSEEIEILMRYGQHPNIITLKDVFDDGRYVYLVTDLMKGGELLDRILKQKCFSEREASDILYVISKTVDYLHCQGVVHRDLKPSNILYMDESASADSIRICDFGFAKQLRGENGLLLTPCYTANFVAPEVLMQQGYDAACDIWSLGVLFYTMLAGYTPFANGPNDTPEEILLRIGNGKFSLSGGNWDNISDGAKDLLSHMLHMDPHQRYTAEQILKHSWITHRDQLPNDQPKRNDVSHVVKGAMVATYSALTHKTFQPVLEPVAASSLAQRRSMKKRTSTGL

[11] = biological target: Ribosomal protein S6 kinase alpha-6 (Homo sapiens) (UniProt Q9UK32); conditions: at 1 µM
[12] = biological target: T1, Serine/threonine-protein kinase Sgk1 (Homo sapiens) (UniProt O00141); conditions: at 0.1 µM
T1 sequence (whole entry): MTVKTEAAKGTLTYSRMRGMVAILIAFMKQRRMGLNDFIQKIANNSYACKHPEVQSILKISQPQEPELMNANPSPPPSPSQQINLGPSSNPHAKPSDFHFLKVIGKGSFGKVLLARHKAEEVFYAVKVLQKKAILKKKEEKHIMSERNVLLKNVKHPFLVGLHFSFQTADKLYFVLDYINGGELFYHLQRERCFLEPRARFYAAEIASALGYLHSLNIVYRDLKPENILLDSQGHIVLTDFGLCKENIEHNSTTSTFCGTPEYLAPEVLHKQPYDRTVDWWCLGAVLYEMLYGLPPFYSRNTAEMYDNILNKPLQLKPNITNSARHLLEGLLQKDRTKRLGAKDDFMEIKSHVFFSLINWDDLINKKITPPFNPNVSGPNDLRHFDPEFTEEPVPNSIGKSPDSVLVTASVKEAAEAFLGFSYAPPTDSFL

[13] = biological target: T1, Serine/threonine-protein kinase Sgk1 (Homo sapiens); conditions: at 1 µM
[14] = biological target: T2, Serine/threonine-protein kinase Sgk2 (Homo sapiens) (UniProt Q9HBY8); conditions: at 0.1 µM
T2 sequence (whole entry): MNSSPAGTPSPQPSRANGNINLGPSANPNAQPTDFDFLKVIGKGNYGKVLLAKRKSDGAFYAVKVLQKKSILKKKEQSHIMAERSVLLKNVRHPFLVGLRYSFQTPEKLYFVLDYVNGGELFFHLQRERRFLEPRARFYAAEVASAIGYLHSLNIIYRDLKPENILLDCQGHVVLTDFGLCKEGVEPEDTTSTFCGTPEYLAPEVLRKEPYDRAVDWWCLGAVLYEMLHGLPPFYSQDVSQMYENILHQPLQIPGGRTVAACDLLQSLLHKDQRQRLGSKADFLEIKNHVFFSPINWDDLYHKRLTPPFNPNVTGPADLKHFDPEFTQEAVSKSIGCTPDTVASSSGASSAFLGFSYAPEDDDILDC

[15] = biological target: T2, Serine/threonine-protein kinase Sgk2 (Homo sapiens); conditions: at 1 µM
[16] = biological target: T3, Serine/threonine-protein kinase Sgk3 (Homo sapiens) (UniProt Q96BR1); conditions: at 0.1 µM
T3 sequence (whole entry): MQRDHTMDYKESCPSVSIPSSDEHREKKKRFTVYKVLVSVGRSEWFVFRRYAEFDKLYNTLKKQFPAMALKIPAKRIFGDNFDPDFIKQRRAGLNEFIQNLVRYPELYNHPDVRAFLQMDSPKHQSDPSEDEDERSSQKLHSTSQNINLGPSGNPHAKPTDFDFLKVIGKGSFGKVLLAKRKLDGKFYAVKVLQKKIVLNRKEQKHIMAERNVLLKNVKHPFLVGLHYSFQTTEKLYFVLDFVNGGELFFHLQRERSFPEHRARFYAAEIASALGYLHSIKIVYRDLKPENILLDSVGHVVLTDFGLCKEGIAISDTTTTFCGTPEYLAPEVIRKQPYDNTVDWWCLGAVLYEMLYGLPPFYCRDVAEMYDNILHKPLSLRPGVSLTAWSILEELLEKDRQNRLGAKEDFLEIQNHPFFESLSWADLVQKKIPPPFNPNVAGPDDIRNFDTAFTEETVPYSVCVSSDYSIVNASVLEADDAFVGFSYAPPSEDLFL

[17] = biological target: T3, Serine/threonine-protein kinase Sgk3 (Homo sapiens); conditions: at 1 µM
[18] = biological target: 5'-AMP-activated protein kinase catalytic subunit alpha-1 (Homo sapiens) (UniProt Q13131); conditions: at 0.1 µM
[19] = biological target: 5'-AMP-activated protein kinase catalytic subunit alpha-1 (Homo sapiens) (UniProt Q13131); conditions: at 1 µM
[20] = biological target: 5'-AMP-activated protein kinase catalytic subunit alpha-2 (Homo sapiens) (UniProt P54646); conditions: at 0.1 µM;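 also: mean inhibition measured on the AMPK complex of alpha2, beta1 and gamma1 subunits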

Rho-associated protein kinase 2 (Homo sapiens), sequence (O75116 whole entry, looked up): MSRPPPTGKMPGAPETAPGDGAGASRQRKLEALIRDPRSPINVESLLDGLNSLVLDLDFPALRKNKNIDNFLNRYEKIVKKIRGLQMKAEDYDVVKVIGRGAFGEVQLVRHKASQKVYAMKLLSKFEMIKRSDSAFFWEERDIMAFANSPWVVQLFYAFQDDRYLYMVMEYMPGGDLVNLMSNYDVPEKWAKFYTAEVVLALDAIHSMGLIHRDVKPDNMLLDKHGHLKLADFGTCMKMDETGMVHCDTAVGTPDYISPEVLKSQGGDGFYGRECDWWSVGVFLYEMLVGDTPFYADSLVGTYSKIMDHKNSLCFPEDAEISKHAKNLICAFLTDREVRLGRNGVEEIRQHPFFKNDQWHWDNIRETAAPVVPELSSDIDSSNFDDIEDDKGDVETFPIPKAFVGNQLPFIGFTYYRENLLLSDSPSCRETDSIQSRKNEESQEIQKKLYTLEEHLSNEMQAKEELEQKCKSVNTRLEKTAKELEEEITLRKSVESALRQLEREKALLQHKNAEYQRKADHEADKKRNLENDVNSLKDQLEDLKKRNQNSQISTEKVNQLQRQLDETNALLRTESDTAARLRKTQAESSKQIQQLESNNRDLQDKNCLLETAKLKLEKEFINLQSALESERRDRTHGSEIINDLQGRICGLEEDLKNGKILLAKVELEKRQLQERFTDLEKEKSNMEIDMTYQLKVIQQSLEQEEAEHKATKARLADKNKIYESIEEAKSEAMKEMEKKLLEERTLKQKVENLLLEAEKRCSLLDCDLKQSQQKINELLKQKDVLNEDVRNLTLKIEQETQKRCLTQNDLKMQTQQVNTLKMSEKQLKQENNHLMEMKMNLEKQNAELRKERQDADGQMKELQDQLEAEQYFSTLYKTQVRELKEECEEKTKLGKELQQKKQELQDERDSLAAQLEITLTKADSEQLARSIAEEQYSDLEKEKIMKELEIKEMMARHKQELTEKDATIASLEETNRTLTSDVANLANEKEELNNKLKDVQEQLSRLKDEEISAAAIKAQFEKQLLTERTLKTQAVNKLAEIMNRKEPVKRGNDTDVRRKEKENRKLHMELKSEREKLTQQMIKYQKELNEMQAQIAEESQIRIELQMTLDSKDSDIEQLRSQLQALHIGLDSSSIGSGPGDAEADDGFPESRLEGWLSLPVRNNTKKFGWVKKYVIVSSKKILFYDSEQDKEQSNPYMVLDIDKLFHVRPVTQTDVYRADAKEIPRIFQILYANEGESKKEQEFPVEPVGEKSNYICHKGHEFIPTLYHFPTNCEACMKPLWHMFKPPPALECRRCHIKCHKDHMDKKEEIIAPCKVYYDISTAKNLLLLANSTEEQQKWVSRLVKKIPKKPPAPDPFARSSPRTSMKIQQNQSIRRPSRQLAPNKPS
Rho-associated protein kinase 1 (Homo sapiens), sequence (Q13464 2-1354 limits assumed): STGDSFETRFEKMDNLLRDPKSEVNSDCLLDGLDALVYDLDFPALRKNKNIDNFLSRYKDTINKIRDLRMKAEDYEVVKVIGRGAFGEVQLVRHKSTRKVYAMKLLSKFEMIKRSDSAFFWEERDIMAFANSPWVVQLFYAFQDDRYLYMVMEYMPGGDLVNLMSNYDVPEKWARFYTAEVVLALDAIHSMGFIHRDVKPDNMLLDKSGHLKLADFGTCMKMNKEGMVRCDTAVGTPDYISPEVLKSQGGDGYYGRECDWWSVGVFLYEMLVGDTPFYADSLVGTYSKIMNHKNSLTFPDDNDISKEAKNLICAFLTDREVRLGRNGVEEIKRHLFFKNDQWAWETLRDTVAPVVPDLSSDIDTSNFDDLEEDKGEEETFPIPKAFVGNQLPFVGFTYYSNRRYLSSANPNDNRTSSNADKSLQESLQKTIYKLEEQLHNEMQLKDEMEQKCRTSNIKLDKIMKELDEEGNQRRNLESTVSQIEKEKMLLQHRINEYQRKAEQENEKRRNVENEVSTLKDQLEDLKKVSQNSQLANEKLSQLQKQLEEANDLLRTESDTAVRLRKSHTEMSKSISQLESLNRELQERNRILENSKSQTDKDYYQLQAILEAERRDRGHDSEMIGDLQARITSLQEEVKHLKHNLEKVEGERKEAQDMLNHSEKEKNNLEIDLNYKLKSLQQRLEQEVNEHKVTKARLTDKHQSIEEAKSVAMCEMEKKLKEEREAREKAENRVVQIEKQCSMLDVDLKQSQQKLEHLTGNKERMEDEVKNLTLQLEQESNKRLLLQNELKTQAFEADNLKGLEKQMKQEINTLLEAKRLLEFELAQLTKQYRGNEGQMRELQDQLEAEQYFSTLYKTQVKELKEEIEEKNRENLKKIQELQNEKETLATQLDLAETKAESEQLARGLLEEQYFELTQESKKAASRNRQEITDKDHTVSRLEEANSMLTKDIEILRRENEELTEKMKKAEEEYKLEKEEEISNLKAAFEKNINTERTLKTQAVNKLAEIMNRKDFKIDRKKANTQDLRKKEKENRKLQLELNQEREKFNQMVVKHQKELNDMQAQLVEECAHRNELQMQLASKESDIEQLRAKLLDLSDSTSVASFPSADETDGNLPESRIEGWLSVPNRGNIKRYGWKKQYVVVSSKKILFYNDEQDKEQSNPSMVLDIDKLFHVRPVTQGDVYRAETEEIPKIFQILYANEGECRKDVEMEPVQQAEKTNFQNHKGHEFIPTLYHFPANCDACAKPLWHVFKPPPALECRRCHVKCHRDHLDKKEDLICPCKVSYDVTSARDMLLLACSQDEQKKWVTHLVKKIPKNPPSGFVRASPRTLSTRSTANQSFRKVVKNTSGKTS

| Structure (SMILES) | inhibition [1] [%] | inhibition [2] [%] | inhibition [3] [%] | inhibition [4] [%] | inhibition [5] [%] | inhibition [6] [%] | inhibition [7] [%] | inhibition [8] [%] | inhibition [9] [%] | inhibition [10] [%] | inhibition [11] [%] | inhibition [12] [%] | inhibition [13] [%] | inhibition [14] [%] | inhibition [15] [%] | inhibition [16] [%] | inhibition [17] [%] | inhibition [18] [%] | inhibition [19] [%] | inhibition [20] [%] |
| --- | --- | --- | --- | --- | --- | --- | --- | --- | --- | --- | --- | --- | --- | --- | --- | --- | --- | --- | --- | --- |
| COc1ccc2cc(-c3c(-c4ccncc4)nc(-c4ccc([S+](C)[O-])cc4C)n3C)ccc2c1 (stereo not given) | -0.59 | -0.57 | -0.64 | -0.66 | -1.48 | -0.38 | -0.28 | 0.02 | -0.67 | -0.13 | 0.61 | -0.3 | 0.17 | -1.2 | 0.22 | -0.05 | 0.65 | -0.62 | -0.8 | 3.22 |
| COc1ccc2ncn(-c3cc(O[C@H](C)c4ccccc4Cl)c(C(N)=O)s3)c2c1 | 2.68 | 1.42 | 2.59 | -0.02 | 0.44 | -1.13 | -0.23 | 1.47 | 1.88 | 0.03 | 3.6 | 2.42 | 2.1 | 0.49 | 2.09 | 3.92 | 5.77 | 2.16 | 2.45 | 2.54 |
| c1ccc(-c2n[nH]cc2-c2ccnc(-c3ccc(OCCN4CCOCC4)cc3)c2)nc1 | 2.14 | -0.2 | -1.4 | 0.42 | -1.3 | 0.55 | 0.57 | -0.89 | -0.56 | -0.33 | -0.39 | 5.23 | 3.03 | 3.23 | -0.68 | 3.83 | 4.03 | 0.65 | -0.75 | 6.57 |
| NC(=O)c1cc(-c2ccncc2)cc(-c2ccccc2)c1N | 6.72 | 3.44 | 9.1 | 1.01 | -1.21 | 1.46 | 1.47 | 3.07 | 2.57 | 2.79 | 2.63 | 4.37 | 2.48 | 4.36 | 3.52 | 2.61 | 5.81 | 3.6 | 2.86 | 4.45 |
| c1ccc(Oc2ccc(Nc3ncc(-c4ccccc4)o3)cc2)cc1 | 4.29 | 4.32 | 4.11 | 1.98 | 3.12 | 0.81 | 1.91 | 0.83 | 1.55 | 0.67 | 0.25 | 2.19 | 2.9 | 6.17 | 2.79 | 3.61 | 3.17 | 0.33 | 3.46 | 1.31 |
| O=C(Nc1n[nH]c2cc(-c3ccccc3)ccc12)C1CC1 | 1.05 | 2.59 | 0.78 | 0.84 | 1.81 | 1.2 | 0.07 | 3.06 | 3.36 | 3 | 3.11 | 2.86 | 5.38 | 1.79 | 1.73 | 4.57 | 3.95 | 3.49 | 4.22 | 4.21 |
| COc1cccc(-n2cnc3c(N/N=C/c4ccncc4)ncnc32)c1 | 1.07 | 3.27 | 6.91 | 2.62 | 4.66 | 2.12 | 4.76 | -0.37 | 0.82 | -0.06 | 1.9 | 1.3 | 4.05 | 1.67 | 2.41 | 3.19 | 3.83 | 1.05 | 3.79 | -1.1 |
| NC(=O)c1ccc(Oc2nccc(-c3c(-c4ccc(F)cc4)ncn3C3CCNCC3)n2)cc1 | 3.99 | 3.87 | 4.42 | 2.06 | 1.84 | -0.35 | 0.53 | 3.21 | 4.43 | 1.77 | 3.24 | 2.88 | 3.6 | 1.93 | 4.5 | 3.5 | 2.61 | 2.33 | 3.68 | 7.31 |
| COc1ccc2cc(-c3c(-c4ccncc4)nc(-c4ccc(S(C)(=O)=O)cc4C)n3C)ccc2c1 | 10.6 | 10.5 | 12.3 | 6.01 | 9.72 | 4.66 | 9.83 | 3.42 | 3.72 | 1.53 | 2.04 | 3.01 | 4.51 | 5.05 | 4.24 | 2.89 | 4.29 | 3.65 | 2.77 | 4.21 |
| CCC(=O)Nc1ccc(C)c(-c2ccc(C(=O)NCC3CC3)cc2)c1 | 4.2 | 2.63 | 3.64 | 0.56 | 0.53 | 0.82 | 0.79 | 1.75 | 2.09 | 0.01 | 1.25 | 1.88 | 2.02 | 1.32 | 0.49 | 2.14 | 2.43 | 1.31 | 2.54 | 4.95 |
| N#Cc1ccc(Oc2nccc(-c3c(-c4ccc(F)cc4)ncn3C3CCNCC3)n2)cc1 | 4.31 | 2.81 | 4.38 | 0.36 | 1.46 | 1.39 | 1.85 | 2.38 | 3.07 | 0.67 | 0.97 | 2.45 | 2.02 | 7.44 | 3.86 | 2.02 | 3.62 | 2.27 | 3.89 | 3.09 |
